# PubChem BioAssay (NCI)
# Compounds without any hit were thinned out: in the full panel of roughly 83,000, 20% have a hit.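 Negative percent growth values reflect cell death: -40 means 40% of the cells present at the start died, and -100 means all died.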 A number with no mark means an inactive call. Calls of active or inactive are those of the source. Rule for the calls: active = growth percent below 10; inactive = the rest.
# Columns and labels:
# Assay in all cases: NCI-60 one-dose screen, 48 h (100 = growth as untreated, 0 = no growth, -100 = all killed)
# Conditions in all cases: 10 µM unless noted
# NCI-H23 lung = system: NCI-H23 lung
# NCI-H226 lung = system: NCI-H226 lung
# NCI-H322M lung = system: NCI-H322M lung
# HOP-62 NSCLC = system: HOP-62 NSCLC
# NCI-H460 lung = system: NCI-H460 lung
# HOP-92 NSCLC = system: HOP-92 NSCLC
# NCI-H522 lung = system: NCI-H522 lung
# A549/ATCC NSCLC = system: A549/ATCC NSCLC
# 786-0 renal = system: 786-0 renal
# DU-145 prostate = system: DU-145 prostate
# K-562 leukemia = system: K-562 leukemia
# MALME-3M melanoma = system: MALME-3M melanoma
# MDA-MB-231 breast = system: MDA-MB-231 breast
# RXF 393 renal = system: RXF 393 renal
# SF-268 CNS = system: SF-268 CNS
# SF-295 CNS = system: SF-295 CNS
# SF-539 CNS = system: SF-539 CNS
# UACC-257 melanoma = system: UACC-257 melanoma
# M14 melanoma = system: M14 melanoma
SMILES,growth (NCI-H23 lung),growth (NCI-H226 lung),growth (NCI-H322M lung),growth (HOP-62 NSCLC),growth (NCI-H460 lung),growth (HOP-92 NSCLC),growth (NCI-H522 lung),growth (A549/ATCC NSCLC),growth (786-0 renal),growth (DU-145 prostate),growth (K-562 leukemia),growth (MALME-3M melanoma),growth (MDA-MB-231 breast),growth (RXF 393 renal),growth (SF-268 CNS),growth (SF-295 CNS),growth (SF-539 CNS),growth (UACC-257 melanoma),growth (M14 melanoma)
COc1ccccc1C(=O)NC(=S)Nc1ccc(-c2nc3ccccc3[nH]2)cc1,58.4%,46.3%,80.7%,46.2%,4.59% (active),101%,91.4%,58.7%,41.5%,42.9%,48%,27.5%,-10.1% (active),49.1%,49.2%,61.3%,48.1%,94.3%,54.3%
COc1ccc(Nc2ncc(Br)c(NCCCNC(=O)C3CCC3)n2)cc1,31%,21.8%,43.1%,10.9%,19.4%,40%,50.1%,19.8%,24.3%,38.9%,23%,77.7%,-25.7% (active),-41.2% (active),23.4%,30.9%,2.94% (active),74.3%,55.2%
CCCCCCCCn1cc(C2=C(c3coc4ccc(OC)cc34)C(=O)NC2=O)c2ccccc21,54.4%,-38.6% (active),99%,116%,101%,94.2%,96.7%,101%,104%,106%,121%,89.5%,102%,105%,97.2%,97.2%,95.7%,94.7%,96.1%
CC(=O)C(C(C)=O)c1nc2sc3cc(Cl)ccc3n2c(=N)c1C#N,81.4%,75.1%,87.3%,81.9%,95.2%,56%,83%,98.7%,98.3%,97.4%,85.2%,95.2%,51.9%,109%,77.7%,98.4%,95.5%,108%,97.2%
CCn1c(Sc2nnc(NC(=O)CSC(=S)N3CCCCC3)s2)nc2c1c(=O)n(C)c(=O)n2C,91.3%,86.6%,101%,87.1%,101%,81.1%,38.1%,78.1%,92.4%,98%,43.6%,71.5%,103%,86.2%,96%,83.9%,97.7%,94.4%,67.9%
C=CCOc1cccc(/C=C2\SC(=Nc3ccc(O)cc3)NC2=O)c1,40.2%,-9.25% (active),53.5%,25.6%,2.23% (active),30.8%,-10.9% (active),18.6%,11.2%,5.29% (active),5.21% (active),58.3%,-12.1% (active),-12.8% (active),19.3%,7.15% (active),-38.1% (active),68.4%,9.92% (active)
CS(=O)(=O)c1ccc(N/N=C/c2c(-c3ccc(S(C)(=O)=O)cc3)[nH]c3ccc(F)cc23)cc1,41.6%,67.2%,45%,28.1%,12.8%,16.3%,27.6%,44.7%,15.9%,39.9%,10.5%,10.7%,29.6%,-10.9% (active),39.3%,-52.8% (active),-19.8% (active),14.1%,32.9%
CCNCCNc1cc(C2CCCC2)c(C#N)c2nc3ccccc3n12,69.6%,46.1%,23.7%,33.9%,2.84% (active),52.3%,6.72% (active),7.98% (active),20%,28%,-28.3% (active),-46.6% (active),-45% (active),-32.4% (active),22.1%,-61.7% (active),-82.4% (active),-27.3% (active),-25.7% (active)
N[C@@H]1CCC[C@H]1NCCCCN1C(=O)c2cccc3cccc(c23)C1=O,80.4%,91.9%,64.4%,81.9%,59.8%,48%,65.8%,67.4%,58%,59.8%,60.4%,116%,58.2%,72.8%,52.6%,84.4%,7.65% (active),100%,64%
CNC(=O)c1cc(Oc2ccc3nc(NC(=O)Nc4cc(C(F)(F)F)cc(C(F)(F)F)c4)sc3c2)ccn1,-67.9% (active),-13.7% (active),-46.6% (active),-70.5% (active),-57.5% (active),-54.6% (active),-71.9% (active),-71.4% (active),-64% (active),-39.6% (active),-2.97% (active),-57.5% (active),-53.1% (active),-24.5% (active),-25.6% (active),-81.9% (active),-80% (active),-50.8% (active),-39% (active)
Cc1[nH]c(-c2nc3ccccc3[nH]2)c(C)c1C(=O)N1CCOCC1,88.5%,91.4%,94.6%,105%,101%,91.1%,91%,101%,102%,107%,106%,95.7%,83.7%,93.6%,99.5%,96%,96.2%,94.1%,95%
CC(C)c1ccc(C(=O)OC(=O)c2ccc(C(C)C)cc2)cc1,86.4%,97.9%,88.8%,86.2%,96.3%,87.8%,85.3%,103%,95.8%,119%,74.7%,86.3%,116%,98.5%,103%,98.9%,108%,105%,94.5%
CCCNCC(=O)Nc1ccc(C(=O)OC(C)(C)CC)cc1,102%,95%,97%,99.7%,104%,74.4%,66.6%,97.1%,90.8%,101%,101%,90.9%,102%,116%,99%,103%,108%,105%,96.8%
Fc1ccc(Nc2ccc3cc(OCCCN4CCOCC4)ccc3n2)cc1F,55.7%,76.8%,71.4%,65.9%,36.6%,52.8%,-21.4% (active),42.9%,48.6%,64.2%,-12% (active),42.6%,-40.9% (active),61.1%,59.3%,19.7%,37.5%,30.4%,-6.62% (active)
CC(C)n1nc(C#Cc2cccc(O)c2)c2c(N)ncnc21,-28.4% (active),-41.8% (active),-30.3% (active),-52.5% (active),-5.33% (active),-70.5% (active),-44.5% (active),-60% (active),-72% (active),-6.9% (active),-23% (active),-74.9% (active),-67.7% (active),-87.2% (active),-49.4% (active),-71.9% (active),-75.4% (active),-41.4% (active),-63.8% (active)
N=C(N)c1ccc(-c2ccc(-c3ccc(Cl)cn3)s2)cc1,67.8%,83.8%,4.72% (active),56.3%,-46.5% (active),34.7%,48.7%,27.6%,52.9%,37.6%,-9.89% (active),77.9%,-46.5% (active),52%,79.8%,-41.4% (active),40.2%,94.2%,3.24% (active)
CCCCCOC(=O)c1ccc(NC(=O)CNCC(C)C)cc1,99.4%,84.7%,91.9%,85.1%,103%,53.8%,70.1%,88.4%,99.9%,102%,88.8%,107%,57.7%,89.7%,95.9%,100%,102%,99.3%,97.4%
